In PubChem BioAssay (NCATS):
Records with an inconclusive call do not appear. A call without a number means that no potency is given here. Calls of active or inactive are those of the source. Calls follow the shape of the dose curve; as a rule, active = well fitted inhibition curve with a large enough effect; inconclusive = small, poorly fitted or top-dose-only effect; inactive = no such curve, though single readings can be large or run the other way.

assay: qHTS Screen of the MIPE 4.0 Collection Against Ewings Sarcoma (TC71) (AID 1259253); conditions: TC71 Ewing sarcoma viability, CellTiter-Glo, 48 h; series mostly up to 45.8 µM; also: nearly all actives have a fitted effect of over 40% in size
Method in brief: (§1)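 Measured: ATP luminescence (CellTiter-Glo) 10 min after reagent addition, following 48 h drug treatment. Relative luciferase units converted to percent activity, with no-cell wells as full and DMSO wells as zero inhibition.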
Potency is read from the fitted curve at half-maximal effect.

Compound | Potency
Nc1nc(OCc2ccccc2)c2[nH]cnc2n1 | 13.2 µM (active)
O=C(NOCC1CC1)c1ccc(F)c(F)c1Nc1ccc(I)cc1Cl | 20.9 µM (active)
Cc1cc(C2CCCCC2)n(O)c(=O)c1 | 5.26 µM (active)
COc1ccc(C2(C#N)CCC(C(=O)O)CC2)cc1OC1CCCC1 (configuration not stated) | inactive
Cn1c(NCCN(CCO)CCCc2ccc([N+](=O)[O-])cc2)cc(=O)n(C)c1=O | 18.7 µM (active)
O=c1c(O)c(-c2ccc(O)cc2O)oc2cc(O)cc(O)c12 | inactive
NCCCCNCCCN | inactive
CCCc1cc(=O)[nH]c(=S)[nH]1 | inactive
Cc1ccc(S(=O)(=O)NC(=O)NN2CC3CCCC3C2)cc1 (configuration not stated) | 16.6 µM (active)
CN(c1nccc(=O)[nH]1)C1CCN(c2nc3ccccc3n2Cc2ccc(F)cc2)CC1 | 18.7 µM (active)
Cc1cc2cc3c(C)cc(=O)oc3c(C)c2o1 | 11.8 µM (active)
CN(C)CCCC1(c2ccc(F)cc2)OCc2cc(C#N)ccc21 (configuration not stated) | 14.8 µM (active)
Nc1ncn([C@H]2C[C@H](O)[C@@H](CO)O2)c(=O)n1 | 2.35 µM (active)
Cc1nc2n(c(=O)c1CCN1CCC(c3noc4cc(F)ccc34)CC1)CCCC2 | inactive
COC(=O)C1=C(C)NC(C)=C(C(=O)OC(C)C)C1c1cccc2nonc12 (configuration not stated) | 26.4 µM (active)
COC(=O)C1=C(C)NC(C)=C(C(=O)OCCCN2CCC(c3ccccc3)(c3ccccc3)CC2)C1c1cccc([N+](=O)[O-])c1 (configuration not stated) | 20.9 µM (active)

assay: qHTS Screen of the MIPE 4.0 Collection Against Ewings Sarcoma (EW8) (AID 1259255); conditions: EW8 Ewing sarcoma viability, CellTiter-Glo, 48 h; series mostly up to 45.8 µM; also: nearly all actives have a fitted effect of over 35% in size
Method in brief: as §1

Compound | Potency
N=C(N)c1ccc2cc(OC(=O)c3ccc(N=C(N)N)cc3)ccc2c1 | inactive
Nc1nc(OCc2ccccc2)c2[nH]cnc2n1 | 26.4 µM (active)
CCC[C@@H]1C[C@@H](C(=O)N[C@@H]([C@H]2O[C@H](SC)[C@H](O)[C@@H](O)[C@H]2O)[C@@H](C)O)N(C)C1 | inactive
CC1(C)NC(=O)N(c2ccc([N+](=O)[O-])c(C(F)(F)F)c2)C1=O | inactive
Cc1cc(C2CCCCC2)n(O)c(=O)c1 | 14.8 µM (active)
CCCCN(CCCC)CCC(O)c1cc2c(Cl)cc(Cl)cc2c2cc(C(F)(F)F)ccc12 (configuration not stated) | inactive
COc1ccc(C2(C#N)CCC(C(=O)O)CC2)cc1OC1CCCC1 (configuration not stated) | inactive
COc1cc2nc(N3CCN(C(=O)C4CCCO4)CC3)nc(N)c2cc1OC (configuration not stated) | inactive
O=C(CCc1ccc(O)cc1)c1c(O)cc(O)cc1O | 5.9 µM (active)
CC(=O)O[C@H]1C(=O)[C@@]2(C)C([C@H](OC(=O)c3ccccc3)[C@]3(O)C[C@H](OC(=O)[C@H](O)[C@@H](NC(=O)c4ccccc4)c4ccccc4)C(C)=C1C3(C)C)[C@]1(OC(C)=O)CO[C@@H]1C[C@@H]2O (some centres not stated) | inactive
Cc1ccc(Nc2nccc(N(C)c3ccc4c(C)n(C)nc4c3)n2)cc1S(N)(=O)=O | inactive
N[C@@H](Cc1cc(I)c(Oc2cc(I)c(O)c(I)c2)c(I)c1)C(=O)O | inactive
COC(=O)N[C@H](C(=O)N[C@@H](Cc1ccccc1)[C@@H](O)CN(Cc1ccc(-c2ccccn2)cc1)NC(=O)[C@@H](NC(=O)OC)C(C)(C)C)C(C)(C)C | inactive
CN(C)CCCC1(c2ccc(F)cc2)OCc2cc(C#N)ccc21 (configuration not stated) | inactive
COc1c2occc2cc2ccc(=O)oc12 | inactive
Cc1nc2n(c(=O)c1CCN1CCC(c3noc4cc(F)ccc34)CC1)CCCC2 | inactive
CCCCCCCCOc1ccccc1C(=O)Nc1ccc(C(=O)OCC[N+](C)(CC)CC)cc1 | 16.6 µM (active)
CS(=O)(=O)OCCCCOS(C)(=O)=O | inactive
Nc1ccc(S(N)(=O)=O)cc1 | inactive
COC(=O)C1=C(C)NC(C)=C(C(=O)OCCCN2CCC(c3ccccc3)(c3ccccc3)CC2)C1c1cccc([N+](=O)[O-])c1 (configuration not stated) | 18.7 µM (active)
COc1cc2c(N3CCN(C(=O)Nc4ccc(OC(C)C)cc4)CC3)ncnc2cc1OCCCN1CCCCC1 | 23.5 µM (active)
